The sample as a whole holds a higher share of hits than the screen did.
RT RNaseH block = HIV-1 RT RNase H inhibitors, primary screen, biochemical, fluorescence; Gag-Pol polyprotein (Human immunodeficiency virus type 1 group M subtype B (isolate …; RT-RNase H RNA/DNA duplex cleavage; inhibition, % at 10 µM; 65,000 compounds, 1.9% hits; in the data active = inhibition above about 50%
* = called active by the depositor.

SMILES	RT RNaseH block
O=c1[nH]c(Cn2nnc(-c3ccccc3)n2)nc2scc(-c3ccccc3)c12	52.9*
O=S(=O)(c1cccc2c(S(=O)(=O)N3CCCC3)cccc12)N1CCCC1	-6.6
CCC1Oc2ccccc2N(CC(=O)Nc2ccc(OC)cc2OC)C1=O (stereo unspecified)	-8.0
CCC1CCc2c(sc(NC(=O)c3ccoc3C)c2C(N)=O)C1 (stereo unspecified)	53.0*
CCc1nnc(NC(=O)C2CCCN2S(=O)(=O)c2ccc(C)cc2)s1 (stereo unspecified)	-11.3
O=C(CN1CCOc2ccccc21)N1CCN(c2cccc(Cl)c2)CC1	-4.0
NC(=O)CSc1nc(-c2ccccc2Cl)ns1	-11.2
Cc1cc(C)n(S(=O)(=O)c2cccc(Cl)c2Cl)n1	-91.7
CCC(C)C(NC(=O)c1ccccc1NC(=O)c1ccc(OC)cc1)C(=O)NCc1ccco1 (stereo unspecified)	54.6*
COc1cc(C)c(Br)cc1S(=O)(=O)N1CCCC1	-56.2
CCOc1cccc2cc(-c3nnc(-c4ccccc4)o3)c(=O)oc12	-5.7
COc1ccc(-c2nnc(SCC(=O)c3cc(C)n(Cc4cccs4)c3C)o2)cc1	57.6*
COCCn1cnnc1SCC(=O)c1ccc(S(=O)(=O)N2CCCC2)cc1	5.6
CCOc1ccc2cc(C#N)c(SCC(=O)NC(C)CC)nc2c1 (stereo unspecified)	57.8*
CC1CCCC(NC(=O)CN(C)S(=O)(=O)c2cccc3cccnc23)C1C (stereo unspecified)	-11.4
C=CCNC1=C(Cl)C(=O)N(c2ccccc2Cl)C1=O	-1.1
COC(=O)CC1Oc2ccccc2N(Cc2ccccc2)C1=O (stereo unspecified)	-2.3
N#Cc1cc2c(nc1SCc1ccncc1)CCC2	49.2
COc1cccc(CSc2nnc(-c3ccco3)n2C)c1	-3.4
Cc1nnc(NC(=O)c2ccc(-c3cccc(C(F)(F)F)c3)o2)s1	57.0*
CCCCC12CN3CC(C)(CN(C1)C31C(=O)N(C)c3ccc(C)cc31)C2=O (stereo unspecified)	3.8
Cc1ccc(C)c(Cn2c(=O)n(CCCC(=O)NCc3ccco3)c(=O)c3ccccc32)c1	-2.4
CCN1C(=O)C(O)(C2COC(C)(C)CC2=O)c2cc(Br)ccc21 (stereo unspecified)	3.0
COc1ccc(C2C3=C(CC(C)(C)CC3=O)Nc3c2c(=O)[nH]c(=O)n3Cc2ccccc2)cc1 (stereo unspecified)	10.6
Cc1ccc(C)c(-n2c(SCC(=O)NCC3CCCO3)nnc2-c2ccoc2C)c1 (stereo unspecified)	-2.5
SMILES	RT RNaseH block
CCCc1nnc2n1N=C(c1ccc(OC)c(OC)c1)CS2	-17.4
C=CCn1c(SCC(=O)Nc2ccccc2OC)nnc1-c1ccco1	7.1
Cc1cc(C)n2nc(C(=O)NCc3ccccc3)cc2n1	87.8*
O=c1c2ccccc2sn1-c1ccc(S(=O)(=O)N2CCCCC2)cc1	95.1*
CCc1nnc(NC(=O)c2c(O)c3cccc4c3n(c2=O)CC4)s1	-5.6
Cc1nnc(NC(=O)c2cccc(F)c2)s1	-4.3
Cc1ccc(S(=O)(=O)Nc2ccc(Br)cc2/C=N/n2cnnc2)cc1	-2.1
N#CC1=C2SCN(Cc3ccco3)CN2C(=O)CC1c1cccc2ccccc12 (stereo unspecified)	56.5*
O=C(Nc1cn(-c2ccccc2)nc1-c1cccs1)c1ccco1	45.4
Cc1ccc(NCc2nnc(SCC(=O)c3ccccc3)n2Cc2ccco2)c(C)c1	-5.2
CCOc1ccc(NC2=NC(C(=O)NCc3ccccc3)CC(=O)N2)cc1 (stereo unspecified)	-3.3
O=C(O)CCc1ccc(-c2cccs2)n1NC(=O)c1ccc(O)cc1	50.6*
CC(c1ccccc1)n1cc(C(=O)NCc2ccncc2)nn1 (stereo unspecified)	-0.2
CCOC(=O)C(Oc1ccc(=O)n(-c2ccccc2)n1)C(C)=O (stereo unspecified)	2.8
O=C1NC(=S)SC1=C1CCCCCC1	-16.7
Cc1noc(/C=C/c2ccco2)c1S(=O)(=O)N1CCC(C(=O)N2CCc3ccccc3C2)CC1	37.5
COc1ccc(-c2nc(-c3ccc(NC(=O)c4ccc(Br)o4)cc3)no2)cc1OC	-4.6
CCOC(=O)CC(=O)CSc1nnc2c(n1)[nH]c1ccccc12	-11.4
COc1ccc(Cn2c(C)nc3c(c2=O)c2nc4ccccc4nc2n3Cc2ccco2)cc1	81.3*
COc1ccccc1N1CCN(C(=O)c2cc(-c3ccco3)on2)CC1	-24.3
CCOC(=O)N1CCN(C(=O)CS(=O)(=O)c2cn(Cc3ccc(F)cc3)c3ccccc23)CC1	4.5
Cc1ccccc1OCc1nc(-c2ccc(NC(=O)c3ccco3)cc2)no1	26.3
COc1ccc(OC)c(N(CC(=O)Nc2ccc3c(c2)OCCO3)S(C)(=O)=O)c1	-3.1
COC(=O)c1ccc2c(=O)n(CCN3CCOCC3)c(=S)[nH]c2c1	-11.4
O=C(CSc1ncn[nH]1)c1ccco1	39.1
SMILES	RT RNaseH block
CC(=O)Nc1sc2c(c1C#N)CCCCC2	-15.7
CCOc1ccccc1NC(=O)Cn1nnc(-c2ccc(OCC)c(OCC)c2)n1	12.0
Brc1ccc2[nH]c3nc(SCCN4CCOCC4)nnc3c2c1	2.5
O=C(COC(=O)C1COc2ccccc2O1)NC(=O)Nc1ccc2c(c1)OCCO2 (stereo unspecified)	51.0*
N#CCCN1CCN(S(=O)(=O)c2ccc(S(=O)(=O)NC3CCCC3)cc2)CC1	-8.4
CCSC1=C(C#N)C(c2ccc(F)cc2)CC(=O)N1 (stereo unspecified)	-2.1
COCCN1C(=O)c2oc3ccccc3c(=O)c2C1c1ccc(O)c(OC)c1 (stereo unspecified)	3.1
CCOC(=O)CNC(=O)CSc1nc2nc(C)c(Br)cc2[nH]1	-0.7
Cc1cc(NC(=O)CC(C)(C)C)nc2c1c(=O)oc1ccccc12	13.9
CCOC(=O)c1sc(NC(=O)CSc2ccccn2)c(C#N)c1C	19.1
CCOC(=O)C1CCCN(c2c(N3CCc4ccccc4C3)c(=O)c2=O)C1 (stereo unspecified)	1.9
Cc1cc(C(=O)CSc2nnnn2-c2ccc(Cl)cc2)c(C)n1CC1CCCO1 (stereo unspecified)	62.5*
COc1ccc(C(=O)n2ccc(C)n2)cc1Br	-24.3
C=CCNC(=O)c1ccc2c(c1)nnn2C	-5.0
CCOCCn1c(SCC(=O)OCc2ccccc2)nc2c1c(=O)[nH]c(=O)n2C	86.3*
Cc1coc(NC(=O)CSc2nc(-c3ccncc3)cc(C(F)(F)F)c2C#N)n1	10.3
CCOC(=O)c1cc2c(=O)n3cccc(C)c3nc2n(C)c1=N	-20.0
CCOC(=O)Cn1c(=O)oc2cc(S(=O)(=O)N3CCc4ccccc43)ccc21	-20.2
N#CC1=C2SCN(c3ccc(F)cc3)CN2C(=O)CC1c1cccc(F)c1 (stereo unspecified)	51.3*
Cc1cc2oc3c(c(=O)c2cc1C)C(c1cccc(Br)c1)N(Cc1ccco1)C3=O (stereo unspecified)	5.4
N#Cc1c(NC(=O)Cn2c(=O)oc3ccccc32)oc(-c2ccccc2)c1-c1ccccc1	-11.8
CCOC(=O)CCc1nc2ccccc2[nH]c1=O	-23.1
O=C(Nc1ccc(N2CCOCC2)cc1)Nc1ccc2nc(-c3ccco3)c(-c3ccco3)nc2c1	67.8*
N#Cc1nc(-c2ccc(OCc3ccccc3)cc2)oc1NCCCn1ccnc1	-13.1
CCOC(=O)C1C(=O)Nc2nc3ccccc3n2C1C(C)C (stereo unspecified)	-0.9
SMILES	RT RNaseH block
CC1N=C2c3ccccc3N=C(SCc3cc(=O)n4ccccc4n3)N2C1=O (stereo unspecified)	-6.1
O=C(CSc1ncn[nH]1)Nc1ccccc1C(=O)O	-6.9
CCOC(=O)c1[nH]c2ccc(OC)cc2c1NC(=O)CN1CCN(c2ccccn2)CC1	-4.7
Cc1nn(C)c(C)c1NC(=O)CCSc1nc(-c2ccco2)cc(C(F)(F)F)n1	2.6
CCOC(=O)c1ccc(NC(=O)CC2Sc3ncnn3C2=O)cc1 (stereo unspecified)	59.9*
CCOC(=O)c1sc(NC(=O)C(CC)Sc2nnc3c4ccccc4n(CC)c3n2)nc1C (stereo unspecified)	25.5
COc1ccc(S(=O)(=O)Nc2ccc(F)c(Cl)c2)cc1OC	-11.0

Screening results: PubChem BioAssay, University of Pittsburgh Molecular Library Screening Center
